Bioassay records as filed in PubChem.
IMPase Li inh = qHTS Assay for Identifying the Cell-Membrane Permeable IMPase Inhibitors: Potentiation with Lithium. CHO-M1 cells, IP1 TR-FRET (IP-One), carbachol + lithium. hit rate 0.35% among 210,000. Potency, µM (series often up to 59.4 µM), usual class: inhibitors;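 further: IP1 builds up when IMPase is blocked and the TR-FRET signal falls; nearly all actives have a fitted effect of over 50% in size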
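Readout is a homogeneous TR-FRET IP1 immunoassay (Ex 320, Em 665 and 620), where raised cytosolic IP1 lowers signal. Cells were CHO-M1 treated 30 min at 37C with test compounds plus a little lithium; AC50 values came from Hill-equation fitting.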
HPGD inh = qHTS Assay for Inhibitors of HPGD (15-Hydroxyprostaglandin Dehydrogenase); Potency, µM, hits mostly inhibitors; 15-hydroxyprostaglandin dehydrogenase [NAD(+)] (Homo sapiens), P15428; AID 894, 2007; purified HPGD, NADH fluorescence kinetic, PGE2 substrate; hit rate 4.3% among 150,000; active means well fitted inhibition curve with a large enough effect, not every such curve was filed as active; inconclusive means small, poorly fitted or top-dose-only effect, or another doubt; inactive means no such curve, though single readings can be large or run the other way
Target sequence (P15428 whole entry, looked up): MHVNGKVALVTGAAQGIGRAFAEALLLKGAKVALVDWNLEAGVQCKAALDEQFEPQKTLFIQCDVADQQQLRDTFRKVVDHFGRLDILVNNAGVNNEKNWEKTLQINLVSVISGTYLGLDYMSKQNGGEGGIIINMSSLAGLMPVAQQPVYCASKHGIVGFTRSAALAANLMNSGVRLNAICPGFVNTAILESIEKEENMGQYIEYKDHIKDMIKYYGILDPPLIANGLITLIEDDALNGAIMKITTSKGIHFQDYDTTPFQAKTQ
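NADH formation kinetics: reaction with 30 uM PGE2 and 1 mM NAD+ (final), 20 nM enzyme, Tris-HCl pH 8 with Tween 20, after 15 min compound preincubation at room temperature. Fluorescence change, last versus first of five reads.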
HttQ103 aggreg = qHTS Multiplex Assay to Identify Dual Action Probes in a Cell Model of Huntington: Aggregate Formation (GFP). PC12 HttQ103-GFP aggregates, Acumen cytometry, 40 h. hit rate 1.1% among 220,000. Potency, µM (doses to about 46.1 µM), actives largely listed as inhibitors. AID 1688, 2009; further: nearly all actives have a fitted effect of over 60% in size
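Using laser scanning cytometry, GFP-positive aggregates were counted after lysis of PC12 cells induced with 100 nM tebufenozide to express HTT exon 1 Q103–GFP. Compounds were tested in titration.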
IMPase inh = qHTS Assay for Identifying the Cell-Membrane Permeable IMPase Inhibitors; CHO-M1 cells, IP1 accumulation, HTRF TR-FRET ratio; inhibition (IP1 accumulation), % at 46.1 µM; 120,000 tested, under 10 active; AID 901, 2007; active means well fitted curve in the direction sought with a large enough effect in the signal ratio, not every such curve was filed as active; inconclusive means small, poorly fitted or top-dose-only effect, or a change in a side signal; inactive means no such curve, though single readings can be large or run the other way; the % refers to the signal ratio;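 further: cells stimulated with carbachol in lithium chloride buffer; higher means more IMPase inhibition seen as more IP1 and lower FRET ratio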
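Cellular IMPase inhibition is scored as a rise in cytosolic IP1, detected by competitive TR-FRET between d2-labelled IP1 and a europium anti-IP1 antibody. M1-expressing CHO cells were stimulated with carbachol for 30 min at 37C, with lithium (50 mM LiCl) present in the buffer.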
HTT cytoprotect = qHTS Multiplex Assay to Identify Dual Action Probes in a Cell Model of Huntington: Cytoprotection (ATP); PC12 HTT-Q103 induced, cytoprotection, ATP luminescence, 40 h; Potency, µM (top dose mostly 56.4 µM), actives largely listed as activators; hit rate 0.14% among 230,000; AID 1471, 2008; further: nearly all actives have a fitted effect of over 45% in size
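Huntington model: PC12 line, ecdysone-inducible HTTQ103 exon1–GFP, tebufenozide 100 nM. Test articles in a dose series. Endpoint luminescence from cellular ATP.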
ALDH1A1 block = qHTS Assay for Inhibitors of Aldehyde Dehydrogenase 1 (ALDH1A1). Aldehyde dehydrogenase 1A1 (Homo sapiens), P00352. Potency, µM (highest dose often 75.3 µM), usual class: inhibitors. hit rate 7.3% among 220,000. Purified ALDH1A1, NADH fluorescence, propionaldehyde substrate; active means well fitted inhibition curve with a large enough effect, not every such curve was filed as active; inconclusive means small, poorly fitted or top-dose-only effect, or another doubt; inactive means no such curve, though single readings can be large or run the other way
Target sequence (P00352 whole entry, looked up): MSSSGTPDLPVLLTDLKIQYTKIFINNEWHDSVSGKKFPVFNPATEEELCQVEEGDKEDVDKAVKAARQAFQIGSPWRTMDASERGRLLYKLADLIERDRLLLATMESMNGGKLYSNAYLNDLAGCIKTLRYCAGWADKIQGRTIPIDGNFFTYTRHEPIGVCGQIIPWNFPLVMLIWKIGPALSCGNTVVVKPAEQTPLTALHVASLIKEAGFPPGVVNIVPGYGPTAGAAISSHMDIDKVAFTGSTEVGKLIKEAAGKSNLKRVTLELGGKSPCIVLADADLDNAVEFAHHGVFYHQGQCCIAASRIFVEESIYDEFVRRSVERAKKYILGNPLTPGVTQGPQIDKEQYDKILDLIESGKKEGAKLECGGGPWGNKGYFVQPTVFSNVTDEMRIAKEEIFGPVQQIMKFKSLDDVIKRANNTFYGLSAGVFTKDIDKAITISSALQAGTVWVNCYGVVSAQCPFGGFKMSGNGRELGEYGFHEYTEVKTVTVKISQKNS
Numbers stand for hits; 0 = inactive; ? = inconclusive; - = not tested or not shown; [ ] = dose if it differs, or a comment. Only some compounds are listed: those with a hit (about 9.4% of all), similar ones and a draw of the others. Unless noted, the call rests on the fitted dose curve; in most records, active means well fitted curve in the direction sought with a large enough effect; inconclusive means small, poorly fitted or top-dose-only effect, or another doubt; inactive means no such curve, though single readings can be large; an effect the other way counts as inactive or inconclusive.

SMILES	IMPase Li inh	HPGD inh	HttQ103 aggreg	IMPase inh	HTT cytoprotect	ALDH1A1 block
CCOC(=O)N1CCN(C(=O)CSc2ccc3nnc(CCNC(=O)c4ccc(OC)cc4)n3n2)CC1	0	-	0	-	0	7.9µM
C=CCn1c(COc2ccc(Cl)cc2)nnc1SCC(=O)Nc1ccc(S(N)(=O)=O)cc1	0	0	0	-	-	0
CCOC(=O)C(C)(C)N(Cc1cccc(C)c1)S(=O)(=O)c1cccc([N+](=O)[O-])c1	0	0	0	0	0[10 µM]	18µM
CCc1nc(SCC(=O)N2CCCC2)c2ccccc2n1	0	0	-	0	0	0
O=C(O)CNC(=O)C(Cc1ccccc1)NC(=O)OCc1ccccc1 (centres undefined)	0	-	0	-	0	0
Cc1nn(-c2ccccc2)c(Cl)c1/C=N/NC(=O)C1COc2ccccc2O1 (centres undefined)	0	0	0	-	0[10 µM]	2.8µM
CCOC(=O)/C(C)=C1\NC(C)(C)Cc2ccccc21	0	20µM	?	-	-	?
O=C(Nc1ccc(Cl)cc1)OCCN1CCN(Cc2ccccc2)CCC1=O	0	0	-	-	0	0
Cn1c(-c2ccc(F)cc2)cnc1NCc1ccc(F)cc1	0	?	?	0	0	?
Oc1ccccc1C1=Nc2ccccc2N=C(c2ccco2)C1	0	0	0	0	0	0
Cc1cccc(-n2c(C)cc(C=C3C(=O)c4ccccc4C3=O)c2C)c1	0	0	0	0	0	1.6µM
O=C(NNC(=S)Nc1cccc(C(F)(F)F)c1)c1cccc(Cl)c1	0	0	?	-	0[10 µM]	22µM
CN1CCN(C2=Nc3ccccc3Sc3ccc(Cl)cc32)CC1	0	-	0	-	0	0
COCCNC(=O)c1cnn2c1NC(c1ccco1)CC2C(F)(F)F (centres undefined)	0	25.1µM	0	0	0[10 µM]	?
CC(C)c1ccc(N(C(=O)c2cc3ccccc3oc2=O)C2C=CS(=O)(=O)C2)cc1 (centres undefined)	0	0	0	0	0[10 µM]	25.1µM
CCOC(=O)c1sc2nc(N3CCOCC3)c3c(c2c1N)CCN(C)C3	0	?	-	0	0.63µM	?
O=c1cnc2cnc(Oc3cccc(Cl)c3)nc2n1C[C@H]1CCCO1	0	-	-	-	0	?
CCSC1=C(C#N)C(c2ccc(C)o2)CC(=O)N1 (centres undefined)	-	-	0[9.22 µM]	-	0[10 µM]	-
Cc1cccc(N2CCN(C(c3ccccc3)c3nnc(-c4ccccc4Cl)o3)CC2)c1C (centres undefined)	-	-	-	0	-	-
COc1ccc(COC(=O)N/N=C2/C[C@@H](O)[C@@H](O)[C@@H]3[C@@H]4C(=O)N(Cc5ccccc5)C(=O)[C@H]4CC[C@@H]23)cc1	-	-	-	-	0[10 µM]	0[13.5 µM]
NCc1ccc(C(=O)O)cc1	0	0	-	-	0[10 µM]	0[13.5 µM]
CC(=O)[C@H]1CC[C@H]2C3CC=C4C[C@@H](O)CC[C@]4(C)C3CC[C@]12C (some centres undefined)	0	-	0	-	?	0
CCOC(=O)c1c(-c2ccc(C)cc2)csc1NC(=O)C1CCCO1 (centres undefined)	0	0	0	-	0[0.074 µM]	?
CN(C(=O)COc1ccc(S(=O)(=O)N2CCOCC2)cc1[N+](=O)[O-])C1CCS(=O)(=O)C1 (centres undefined)	-	-	0[9.22 µM]	-	0[10 µM]	13µM
COc1cc(CN2CCN(Cc3ccc([N+](=O)[O-])cc3)CC2)c([N+](=O)[O-])cc1OC	0	-	?	-	0[10 µM]	35µM
SMILES	IMPase Li inh	HPGD inh	HttQ103 aggreg	IMPase inh	HTT cytoprotect	ALDH1A1 block
COc1ccc(C2C=C(c3ccc(C)cc3)Nc3ncnn32)cc1 (centres undefined)	0	?	0	0	0	?
Cc1ccc([N+](=O)[O-])cc1S(=O)(=O)N(C(=O)c1ccncc1)c1ccc2oc3c(c2c1)CCCC3	0	0	18µM	-	0[10 µM]	0
CCCCc1nnc(NC(=O)C(=O)OCC)s1	0	-	0[9.22 µM]	-	0	?
S=c1[nH]nc(-c2ccncc2)n1/N=C/c1cn(-c2ccccc2)nc1-c1ccccc1	-	-	0[9.22 µM]	-	0[10 µM]	-
CC(C)(C)SCCNS(=O)(=O)c1ccc2ccccc2c1	0	0	0[9.22 µM]	0	0	15µM
Cc1n[nH]c(C)c1N1C(=O)c2cccc3cc(Br)cc(c23)C1=O	0	0	0	0	0	0
c1ccc(SCCSc2ccccc2)cc1	0	0	-	-	0	0
CC(=O)OC1CC2C(C)(C)C(O)CCC2(C)C2CC[C@]3(C)C(=CC(=O)OC3c3ccoc3)C12C (some centres undefined)	0	0	-	-	0	0
Cc1cccc(-n2c(-c3csc4ccccc34)n[nH]c2=S)c1	0	14µM	0	-	-	?
O=C(c1ccc(F)cc1)[C@@H]1[C@@H](C(=O)c2ccccc2)[C@@]2(C(=O)Nc3ccccc32)[C@H]2c3ccccc3C=CN12	0	0	0	0	0[10 µM]	20µM
N#CCCN(Cc1cccnc1)C(=S)NC(=O)c1ccco1	0	-	0	-	0[10 µM]	11µM
O=C(Nc1nc(=S)ss1)c1ccc(Cl)cc1Cl	0	22µM	0	0	0	6.3µM
O=[N+]([O-])c1cc(F)c2cccnc2c1O	-	-	0[9.22 µM]	-	0[10 µM]	18µM
O=C(NC(=S)Nc1ccc(CN2CCOCC2)cc1)c1cccc([N+](=O)[O-])c1	0	0	0	-	0[10 µM]	12.6µM
Cc1cc(C(=O)OCc2nnc(-c3ccccc3)o2)c(C)n1-c1ccccc1	0	?	11µM	0	0	0
Cc1cc(C)cc(OCC(=O)Nc2cccc3cccnc23)c1	-	-	-	0	-	-
CC1CCCN(C(=O)c2ccc3nc[nH]c3c2)C1 (centres undefined)	0	2µM	0	0	0[10 µM]	?
Cc1ccc(NC(=O)CN2C(=O)N/C(=C/c3cccn3-c3ccc(C(=O)O)cc3)C2=O)cc1	0	25.1µM	0	0	0[10 µM]	0
CC(=C1C(=O)c2ccccc2C1=O)N1CCN(C/C=C/c2ccccc2)CC1	0	0	0	0	0	8.91µM
Cc1ccc(S(=O)(=O)Oc2ccccc2/C=C2\SC(=O)NC2=O)cc1	0	-	-	-	-	13µM
O=C(c1cccc(-c2nnc(-c3ccccc3)o2)c1)N1CCCCCC1	0	8.9µM	0	0	0	?
Cc1sc2nc(CN3CCOCC3)nc(NS(=O)(=O)c3ccc4c(c3)OCCO4)c2c1C	0	0	0	0	0	1.26µM
Cc1nc(-c2cccc(NS(C)(=O)=O)c2)cs1	0	0	?	0	0	0
CCNc1ncc2nc(-c3ccccc3)c(=O)n(Cc3cccc(OC)c3)c2n1	0	-	-	-	?	?
